Assay [1] can be described thus: qHTS assay for small molecule agonists of the p53 signaling pathway (AID 651631; calls by dose curve; also: nearly all actives have a fitted effect of over 15% in size). Put shortly:
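Agonist mode screen using a stably integrated beta-lactamase gene under p53 response elements in HCT-116 cells. Compound exposure lasts 16 h at 37 °C; fluorescence intensity is measured following 2 h FRET substrate loading.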

Assay [2] can be described thus: qHTS assay for small molecules that induce genotoxicity in human embryonic kidney cells expressing luciferase-tagged ATAD5 (AID 651632). Also: nearly all actives have a fitted effect of over 15% in size. Put shortly:
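DMSO vehicle served as the control. HEK293T reporter cells, 16 hr at 37C, then 30 min Amplite at room temperature; ATAD5 induction is measured as luciferase activity.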
For orientation: In qHTS, concentration-response curves come from the screen itself.

A short description of assay [3]: qHTS assay for small molecule agonists of the p53 signaling pathway - cell viability (AID 651633; calls by dose curve;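 also: p53RE-bla HCT reporter cells with a stable beta-lactamase p53 reporter; series mostly up to about 83 µM; nearly all actives have a fitted effect of over 30% in size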). Put shortly: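 p53RE-bla cells were treated with compound for 16 hours at 37 C. Cytotoxicity was then measured as CellTiter-Glo luminescence after 30 min at room temperature.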
Assay [4] is described as follows: qHTS assay for small molecules that induce genotoxicity in human embryonic kidney cells expressing luciferase-tagged ATAD5 - cell viability (AID 651634; calls by dose curve; also: nearly all actives have a fitted effect of over 25% in size). Put shortly:
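Here HEK293T cells with the ATAD5 luciferase reporter are incubated with test compounds for 15.5 hr, and cytotoxicity is then gauged by measuring protease activity in live cells using fluorescence.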

Assay [5] can be described thus: qHTS assay to test for compound auto fluorescence at 590 nm (red) in HepG2 cells (AID 720674). The method, boiled down: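 Fluorescence at 590 nm emission following 540 nm excitation was recorded from HepG2 wells one hour after compound transfer, with DMSO-only wells as vehicle and Rose Bengal sodium equivalency as the scale.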
Assay [6] in a line: qHTS assay to test for compound auto fluorescence at 535 nm (green) in HepG2 cells (AID 720675).
A short description of assay [7]: qHTS assay to test for compound auto fluorescence at 460 nm (blue) in HEK293 cells (AID 720678). The method, boiled down:
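Triamterene serves as the blue fluorophore standard. Compound signal at 405/460 nm is read in HEK293 wells (2,000 cells, 10% dialyzed FBS) after overnight treatment at 37C.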

Assay [8] is described as follows: qHTS assay to test for compound auto fluorescence at 590 nm (red) in HEK293 cells (AID 720679). The method, boiled down:
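We plated HEK293 cells in 10% dialyzed FBS medium, let them adhere for 4-5 hr, then added 23 nL compound. Overnight at 37C and 5% CO2 preceded fluorescence measurement at 540/590nm.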

Assay [9] in a line: qHTS assay to test for compound auto fluorescence at 535 nm (green) in HEK293 cells (AID 720680).
Assay [10] in a line: qHTS assay to test for compound auto fluorescence at 460 nm (blue) in HEK293 cell free culture (AID 720681). Put shortly: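 Compounds were added to cell-free DMEM with 10% FBS and fluorescence read directly. The blue channel used 405 nm excitation and 460 nm emission, with triamterene as the reference fluorophore.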
Assay [11] is described as follows: qHTS assay to test for compound auto fluorescence at 535 nm (green) in HEK293 cell free culture (AID 720682). Put shortly: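 No cells present: wells hold DMEM supplemented with 10% FBS, into which compound or vehicle is pinned. Green emission is then recorded (485 nm excitation, 535 nm emission) and scaled to fluorescein.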
A short description of assay [12]: qHTS assay to test for compound auto fluorescence at 590 nm (red) in HEK293 cell free culture (AID 720683). Put shortly:
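Cell-free wells of DMEM with 10% FBS received compound, and intrinsic fluorescence was read at excitation/emission 540/590 nm. Values expressed as equivalence to Rose Bengal sodium.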

Assay [13] can be described thus: qHTS assay to test for compound auto fluorescence at 590 nm (red) in HepG2 cell free culture (AID 720684). The method, boiled down:
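Rose Bengal sodium served as the reference for red signal. Test compounds were dispensed into serum-containing MEM (10% FBS) without cells, and plates were read at 540/590 nm.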

Assay [14] can be described thus: qHTS assay to test for compound auto fluorescence at 460 nm (blue) in HepG2 cell free culture (AID 720685). Put shortly: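 Cell-free plates of MEM plus 10% FBS received 23 nL compound or DMSO vehicle; blue-channel (405/460 nm) intensity scored against triamterene as reference fluorophore.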
Assay [15] in a line: qHTS assay to test for compound auto fluorescence at 535 nm (green) in HepG2 cell free culture (AID 720686).
The nature of assay [16]: qHTS assay to test for compound auto fluorescence at 460 nm (blue) in HepG2 cells (AID 720687). Put shortly: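 HepG2 cells in MEM with 10% FBS, attached overnight at 37 C, were exposed to compound or DMSO for 1 hr at 37 C, 5% CO2. Blue fluorescence was read at 405/460 nm, with triamterene as reference fluorophore.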
In assay [17] the target is Glucocorticoid receptor (Homo sapiens) (UniProt P04150). Kind of assay: qHTS assay to identify small molecule agonists of the glucocorticoid receptor (GR) signaling pathway (AID 720691; active = well fitted activation curve with a large enough effect in the signal ratio in the repeat runs, not every such curve was filed as active; the % refers to the signal ratio). The method, boiled down:
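Compounds in DMSO, alongside positive controls, were added to GR-bla HeLa reporter cells and incubated 18 h at 37 C; GRE-driven beta-lactamase was detected by fluorescence after 2 h with FRET substrate at room temperature.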

A short description of assay [18]: qHTS assay for small molecule disruptors of the mitochondrial membrane potential (AID 720635). Also: potency is read from the fitted curve at half-maximal effect. The method, boiled down:
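HepG2 cells exposed to compound 1 hr at 37C, then Mito-MPS dye 30 min. Ratio read of aggregate (540/590 nm) versus monomer (490/535 nm) fluorescence.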

For assay [19], the target named is Glucocorticoid receptor (Homo sapiens) (UniProt P04150). Put plainly: qHTS assay to identify small molecule antagonists of the glucocorticoid receptor (GR) signaling pathway (AID 720692; active = well fitted inhibition curve with a large enough effect in the signal ratio in the repeat runs, not every such curve was filed as active; the % refers to the signal ratio). The method, boiled down: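 In a 1536-well cell format, compounds were added 4 h after seeding GR-bla HeLa cells, together with dexamethasone at 5 nM final; reporter activity was measured by FRET-substrate fluorescence following 18 h at 37 C.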
Sequence of Glucocorticoid receptor (Homo sapiens) (P04150 whole entry, looked up): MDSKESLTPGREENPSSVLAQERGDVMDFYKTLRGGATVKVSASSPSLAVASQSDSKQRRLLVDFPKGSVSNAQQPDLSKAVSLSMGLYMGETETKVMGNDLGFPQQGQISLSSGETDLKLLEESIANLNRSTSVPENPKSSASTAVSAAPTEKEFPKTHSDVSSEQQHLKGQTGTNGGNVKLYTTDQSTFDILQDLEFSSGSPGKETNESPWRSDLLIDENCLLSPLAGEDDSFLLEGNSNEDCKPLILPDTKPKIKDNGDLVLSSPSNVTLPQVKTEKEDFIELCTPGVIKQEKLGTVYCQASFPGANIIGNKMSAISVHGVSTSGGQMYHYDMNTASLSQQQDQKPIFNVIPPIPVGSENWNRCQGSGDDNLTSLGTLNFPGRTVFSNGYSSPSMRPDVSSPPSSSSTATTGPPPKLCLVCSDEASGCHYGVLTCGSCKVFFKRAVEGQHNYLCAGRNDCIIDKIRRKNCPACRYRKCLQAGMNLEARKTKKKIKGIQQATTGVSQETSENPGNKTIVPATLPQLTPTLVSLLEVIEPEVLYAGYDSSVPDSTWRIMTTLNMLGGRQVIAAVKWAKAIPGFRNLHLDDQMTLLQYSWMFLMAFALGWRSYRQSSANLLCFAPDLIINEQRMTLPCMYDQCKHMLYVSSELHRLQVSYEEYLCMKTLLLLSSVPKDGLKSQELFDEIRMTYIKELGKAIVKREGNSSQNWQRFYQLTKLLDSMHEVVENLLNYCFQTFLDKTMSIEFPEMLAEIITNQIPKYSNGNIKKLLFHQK

A short description of assay [20]: qHTS assay for small molecule disruptors of the mitochondrial membrane potential - cell viability (AID 720634; calls by dose curve;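 also: human HepG2 liver cancer cells; series mostly up to about 83 µM; nearly all actives have a fitted effect of over 20% in size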). The method, boiled down: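 Viability of HepG2 cells is scored from ATP content by luminescence; cells are exposed to compound for 1 hr at 37 C and 5% CO2, then dosed with m-MPI dye before the CellTiter-Glo reagent.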

Values without a mark were called inactive. Inconclusive results are not listed. The source made the active and inactive calls. Unless noted, calls follow the shape of the dose curve; as a rule, active = well fitted curve in the direction sought with a large enough effect in the repeat runs; inconclusive = weak or mixed curves; inactive = no such curve, though single readings can be large; an effect the other way counts as inactive or inconclusive.

For `Cc1cccc(C)c1NC(=O)CN1CCCCCC1`, the Potency result in assay [1], in [2], in assay [3], in assay [4] and in assay [17] was “inactive” each time. The compound was classed as inactive in assay [5], in assay [6], in assay [7], in assay [8], in assay [9] and in assay [10]. Besides, the compound was called inactive in assay [11], in [12], in [13], in assay [14], in assay [15] and in assay [16].

Consider `OCc1c2ccccc2cc2ccccc12`, for which the Potency entry in [1], in assay [2], in [3] and in [4] was “inactive” throughout. Besides, in assay [18], the Potency is 30.7 µM (active). Besides, the call in [5], in assay [6], in assay [7], in [8], in assay [9] and in [11] was inactive. Besides, the compound was classed as inactive in [12], in [13], in assay [14] and in [16].

As to `CCN(CC)CCNC(=O)COc1ccc(Cl)cc1`, the Potency result in [1], in assay [2], in assay [3], in assay [4], in assay [17] and in [19] was “inactive” throughout. In addition, the compound was classed as inactive in assay [5], in assay [6], in assay [7], in [8], in assay [9] and in assay [10]. Moreover, the outcome in assay [11], in [12], in [14], in [15] and in assay [16] was inactive.

As to `CC(=O)OC(C)OC(C)=O`, the Potency result in [1], in assay [2], in [3], in assay [4], in [17] and in assay [19] was “inactive” each time. Further, the compound was classed as inactive in [5], in assay [6], in assay [7], in assay [8], in assay [9] and in assay [10]. Besides, the result in assay [11], in assay [12], in assay [13] and in [15] was inactive.

Consider `CC1=CC(=O)CC(C)(C)C1=O`, for which the Potency result in [1], in assay [2], in [3], in [4], in assay [17] and in assay [19] was “inactive” throughout. The compound was classed as inactive in assay [5], in [6], in assay [7], in assay [8], in assay [9] and in assay [11]. In addition, the call in [12], in [13], in assay [14], in assay [15] and in assay [16] was inactive.

With `CN(C)CC[C@@H](c1ccc(Cl)cc1)c1ccccn1`, the Potency entry in assay [1], in [3], in [4], in assay [20], in assay [18] and in assay [17] was “inactive” in each case. The Potency result in assay [19] is “inactive”. Further, the compound was called inactive in assay [5], in [6], in assay [7], in assay [8], in assay [9] and in assay [10]. In addition, the compound was classed as inactive in assay [11], in assay [13], in assay [15] and in assay [16].

With `C=CCCC=C`, the Potency entry in assay [1], in assay [2], in assay [3] and in assay [4] was “inactive” throughout. The result in [5], in assay [6], in assay [7], in assay [8], in assay [9] and in [10] was inactive. In addition, the result in assay [11], in assay [12], in assay [13], in assay [14] and in [16] was inactive.

With `C[C@]12C(=O)OC(=O)[C@H]1[C@H]1C=C[C@@H]2C1`, the Potency result in assay [1], in assay [2], in assay [3], in assay [4], in assay [20] and in assay [17] was “inactive” each time. In [19], the Potency entry was “inactive”. In addition, the compound was classed as inactive in [5], in assay [7], in assay [8], in assay [9], in assay [10] and in [11]. Also, the outcome in assay [12], in assay [13], in assay [14], in assay [15] and in assay [16] was inactive.

Values taken from PubChem BioAssay (Tox21).
